The target of experiment [1] is T1, Ephrin type-B receptor 2 (Homo sapiens) (UniProt P29323).
T1 sequence (whole entry): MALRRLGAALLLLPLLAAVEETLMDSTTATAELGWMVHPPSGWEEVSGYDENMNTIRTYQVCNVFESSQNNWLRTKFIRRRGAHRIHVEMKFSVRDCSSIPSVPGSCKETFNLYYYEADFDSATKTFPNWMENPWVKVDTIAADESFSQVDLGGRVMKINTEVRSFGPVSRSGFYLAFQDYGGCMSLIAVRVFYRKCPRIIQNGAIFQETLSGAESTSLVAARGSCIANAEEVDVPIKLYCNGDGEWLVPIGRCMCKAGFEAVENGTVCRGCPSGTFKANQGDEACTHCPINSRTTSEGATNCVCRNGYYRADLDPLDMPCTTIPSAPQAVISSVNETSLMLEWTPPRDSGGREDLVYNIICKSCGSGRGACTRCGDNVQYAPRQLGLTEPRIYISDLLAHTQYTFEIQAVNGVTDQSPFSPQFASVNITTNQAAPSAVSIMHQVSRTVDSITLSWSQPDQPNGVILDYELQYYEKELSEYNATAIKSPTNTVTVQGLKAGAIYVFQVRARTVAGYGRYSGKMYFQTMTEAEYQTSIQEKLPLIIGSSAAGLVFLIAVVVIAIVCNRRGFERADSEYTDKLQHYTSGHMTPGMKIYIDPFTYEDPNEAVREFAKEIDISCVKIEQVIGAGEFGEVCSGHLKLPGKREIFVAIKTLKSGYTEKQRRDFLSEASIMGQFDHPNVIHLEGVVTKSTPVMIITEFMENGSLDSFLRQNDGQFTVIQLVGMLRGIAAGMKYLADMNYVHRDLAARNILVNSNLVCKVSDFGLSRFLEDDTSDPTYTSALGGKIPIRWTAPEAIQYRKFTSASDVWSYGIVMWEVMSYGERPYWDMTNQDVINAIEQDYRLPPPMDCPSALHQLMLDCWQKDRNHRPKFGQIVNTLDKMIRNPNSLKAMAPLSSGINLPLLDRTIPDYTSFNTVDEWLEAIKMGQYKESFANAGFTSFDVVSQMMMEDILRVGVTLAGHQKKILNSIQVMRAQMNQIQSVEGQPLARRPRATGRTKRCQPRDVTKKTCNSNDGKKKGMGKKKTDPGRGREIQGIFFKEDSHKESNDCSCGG
The conditions noted are these: at 1 µM.

The target of experiment [2] is T2, Ephrin type-B receptor 3 (Homo sapiens) (UniProt P54753).
T2 sequence (whole entry): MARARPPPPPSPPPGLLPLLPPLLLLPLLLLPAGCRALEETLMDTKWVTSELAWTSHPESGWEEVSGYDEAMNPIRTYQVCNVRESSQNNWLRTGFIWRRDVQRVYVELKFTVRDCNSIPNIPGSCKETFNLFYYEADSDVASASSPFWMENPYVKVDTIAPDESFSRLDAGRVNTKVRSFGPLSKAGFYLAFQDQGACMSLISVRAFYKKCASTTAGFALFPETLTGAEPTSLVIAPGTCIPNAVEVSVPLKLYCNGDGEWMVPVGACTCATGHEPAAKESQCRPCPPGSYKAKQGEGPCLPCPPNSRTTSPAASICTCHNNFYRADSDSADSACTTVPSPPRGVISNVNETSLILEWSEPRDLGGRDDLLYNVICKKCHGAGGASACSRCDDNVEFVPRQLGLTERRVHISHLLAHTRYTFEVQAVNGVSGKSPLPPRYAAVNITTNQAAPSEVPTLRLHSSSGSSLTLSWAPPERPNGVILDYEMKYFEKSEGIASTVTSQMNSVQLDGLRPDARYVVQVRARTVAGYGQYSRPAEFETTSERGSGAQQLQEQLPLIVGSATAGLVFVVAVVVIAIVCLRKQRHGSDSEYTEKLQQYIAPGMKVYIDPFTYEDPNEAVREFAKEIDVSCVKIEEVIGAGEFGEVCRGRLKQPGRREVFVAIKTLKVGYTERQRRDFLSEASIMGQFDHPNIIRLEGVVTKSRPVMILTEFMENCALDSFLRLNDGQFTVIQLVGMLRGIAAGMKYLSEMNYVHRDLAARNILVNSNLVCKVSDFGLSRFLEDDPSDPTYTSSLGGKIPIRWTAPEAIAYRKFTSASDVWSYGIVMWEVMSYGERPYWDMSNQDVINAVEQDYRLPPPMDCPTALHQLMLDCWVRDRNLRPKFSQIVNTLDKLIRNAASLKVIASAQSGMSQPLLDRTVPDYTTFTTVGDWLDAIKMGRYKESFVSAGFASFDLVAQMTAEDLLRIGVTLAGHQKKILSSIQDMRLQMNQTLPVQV
The conditions noted are these: at 0.1 µM.

Experiment [3] addresses T2, Ephrin type-B receptor 3 (Homo sapiens). The conditions noted are these: at 1 µM.
The target in experiment [4] is T3, Ephrin type-B receptor 4 (Homo sapiens) (UniProt P54760).
T3 sequence (whole entry): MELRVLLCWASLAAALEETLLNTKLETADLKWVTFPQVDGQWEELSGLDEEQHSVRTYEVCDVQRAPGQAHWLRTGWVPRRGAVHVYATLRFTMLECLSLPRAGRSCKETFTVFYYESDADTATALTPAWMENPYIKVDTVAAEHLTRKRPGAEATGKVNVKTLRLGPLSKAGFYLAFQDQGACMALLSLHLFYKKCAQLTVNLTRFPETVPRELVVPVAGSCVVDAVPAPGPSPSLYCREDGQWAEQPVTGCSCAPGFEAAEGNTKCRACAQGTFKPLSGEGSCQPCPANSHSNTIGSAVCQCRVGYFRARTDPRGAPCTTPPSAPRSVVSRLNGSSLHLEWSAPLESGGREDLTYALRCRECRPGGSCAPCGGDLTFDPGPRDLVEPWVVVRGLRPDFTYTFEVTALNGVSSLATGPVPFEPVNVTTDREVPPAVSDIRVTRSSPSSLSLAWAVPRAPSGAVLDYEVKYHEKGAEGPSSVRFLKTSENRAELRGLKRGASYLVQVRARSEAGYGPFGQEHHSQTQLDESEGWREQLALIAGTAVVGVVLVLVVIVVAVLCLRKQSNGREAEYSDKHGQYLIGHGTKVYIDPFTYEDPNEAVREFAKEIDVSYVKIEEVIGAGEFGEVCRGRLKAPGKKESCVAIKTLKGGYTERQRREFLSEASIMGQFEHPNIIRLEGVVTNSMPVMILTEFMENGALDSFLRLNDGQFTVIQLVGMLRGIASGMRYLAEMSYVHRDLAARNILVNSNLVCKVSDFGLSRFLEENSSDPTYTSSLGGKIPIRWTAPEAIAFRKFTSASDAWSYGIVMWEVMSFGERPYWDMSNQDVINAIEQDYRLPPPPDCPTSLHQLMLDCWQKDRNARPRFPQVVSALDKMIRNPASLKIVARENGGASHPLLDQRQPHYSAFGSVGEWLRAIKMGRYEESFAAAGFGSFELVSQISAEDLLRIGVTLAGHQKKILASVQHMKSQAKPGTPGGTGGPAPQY
The conditions noted are these: at 0.1 µM.

The target of experiment [5] is T3, Ephrin type-B receptor 4 (Homo sapiens). The conditions noted are these: at 1 µM.
Experiment [6] deals with Receptor tyrosine-protein kinase erbB-2 (Homo sapiens) (UniProt P04626). The conditions noted are these: at 0.1 µM.
Experiment [7] shares this target. The conditions noted are these: at 1 µM.
The target of experiment [8] is Receptor tyrosine-protein kinase erbB-4 (Homo sapiens) (UniProt Q15303). The conditions noted are these: at 0.1 µM.
The target is the same in experiment [9]. The conditions noted are these: at 1 µM.
The target of experiment [10] is Tyrosine-protein kinase Fer (Homo sapiens) (UniProt P16591). The conditions noted are these: at 0.1 µM.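 Further: reported figures are averaged percent inhibition of FER.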

Here are results for eight compounds from ChEMBL document CHEMBL1961873, “Compounds: GSK PKIS; Assays: Nanosyn kinase panel” (2012).

Each structure is given as a SMILES string.

Receptor tyrosine-protein kinase erbB-2 (Homo sapiens), sequence (P04626 whole entry): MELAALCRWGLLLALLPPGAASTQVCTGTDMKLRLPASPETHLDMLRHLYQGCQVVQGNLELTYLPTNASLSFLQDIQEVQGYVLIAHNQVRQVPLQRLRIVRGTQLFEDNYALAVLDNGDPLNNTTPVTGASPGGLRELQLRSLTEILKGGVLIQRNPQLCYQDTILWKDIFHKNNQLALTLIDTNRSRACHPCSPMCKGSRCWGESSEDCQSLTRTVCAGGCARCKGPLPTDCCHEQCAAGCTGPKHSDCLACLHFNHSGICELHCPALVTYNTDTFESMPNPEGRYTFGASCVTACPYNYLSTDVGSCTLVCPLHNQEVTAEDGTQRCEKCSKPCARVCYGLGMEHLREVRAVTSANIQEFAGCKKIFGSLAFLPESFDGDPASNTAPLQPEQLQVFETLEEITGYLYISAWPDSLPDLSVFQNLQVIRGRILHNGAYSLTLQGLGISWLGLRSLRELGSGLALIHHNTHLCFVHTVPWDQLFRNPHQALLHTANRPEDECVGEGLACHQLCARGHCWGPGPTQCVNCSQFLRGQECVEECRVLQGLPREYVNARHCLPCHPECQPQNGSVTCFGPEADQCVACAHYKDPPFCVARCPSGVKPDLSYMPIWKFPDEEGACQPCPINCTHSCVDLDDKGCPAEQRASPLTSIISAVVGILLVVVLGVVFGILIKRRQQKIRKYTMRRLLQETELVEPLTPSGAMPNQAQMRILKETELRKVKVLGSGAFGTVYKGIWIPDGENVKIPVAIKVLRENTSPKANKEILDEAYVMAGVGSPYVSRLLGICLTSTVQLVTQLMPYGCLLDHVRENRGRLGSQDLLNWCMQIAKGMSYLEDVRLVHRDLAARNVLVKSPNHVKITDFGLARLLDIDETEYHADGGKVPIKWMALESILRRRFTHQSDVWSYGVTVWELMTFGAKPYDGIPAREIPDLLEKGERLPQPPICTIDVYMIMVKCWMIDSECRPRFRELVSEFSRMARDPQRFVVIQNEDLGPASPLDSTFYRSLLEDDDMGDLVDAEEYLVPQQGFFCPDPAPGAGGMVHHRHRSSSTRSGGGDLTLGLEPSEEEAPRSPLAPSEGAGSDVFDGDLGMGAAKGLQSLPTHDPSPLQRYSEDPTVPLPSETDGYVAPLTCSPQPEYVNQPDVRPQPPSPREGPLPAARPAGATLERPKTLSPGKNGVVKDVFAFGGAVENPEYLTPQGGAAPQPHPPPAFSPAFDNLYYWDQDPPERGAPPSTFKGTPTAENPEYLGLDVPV
Receptor tyrosine-protein kinase erbB-4 (Homo sapiens), sequence (Q15303 whole entry): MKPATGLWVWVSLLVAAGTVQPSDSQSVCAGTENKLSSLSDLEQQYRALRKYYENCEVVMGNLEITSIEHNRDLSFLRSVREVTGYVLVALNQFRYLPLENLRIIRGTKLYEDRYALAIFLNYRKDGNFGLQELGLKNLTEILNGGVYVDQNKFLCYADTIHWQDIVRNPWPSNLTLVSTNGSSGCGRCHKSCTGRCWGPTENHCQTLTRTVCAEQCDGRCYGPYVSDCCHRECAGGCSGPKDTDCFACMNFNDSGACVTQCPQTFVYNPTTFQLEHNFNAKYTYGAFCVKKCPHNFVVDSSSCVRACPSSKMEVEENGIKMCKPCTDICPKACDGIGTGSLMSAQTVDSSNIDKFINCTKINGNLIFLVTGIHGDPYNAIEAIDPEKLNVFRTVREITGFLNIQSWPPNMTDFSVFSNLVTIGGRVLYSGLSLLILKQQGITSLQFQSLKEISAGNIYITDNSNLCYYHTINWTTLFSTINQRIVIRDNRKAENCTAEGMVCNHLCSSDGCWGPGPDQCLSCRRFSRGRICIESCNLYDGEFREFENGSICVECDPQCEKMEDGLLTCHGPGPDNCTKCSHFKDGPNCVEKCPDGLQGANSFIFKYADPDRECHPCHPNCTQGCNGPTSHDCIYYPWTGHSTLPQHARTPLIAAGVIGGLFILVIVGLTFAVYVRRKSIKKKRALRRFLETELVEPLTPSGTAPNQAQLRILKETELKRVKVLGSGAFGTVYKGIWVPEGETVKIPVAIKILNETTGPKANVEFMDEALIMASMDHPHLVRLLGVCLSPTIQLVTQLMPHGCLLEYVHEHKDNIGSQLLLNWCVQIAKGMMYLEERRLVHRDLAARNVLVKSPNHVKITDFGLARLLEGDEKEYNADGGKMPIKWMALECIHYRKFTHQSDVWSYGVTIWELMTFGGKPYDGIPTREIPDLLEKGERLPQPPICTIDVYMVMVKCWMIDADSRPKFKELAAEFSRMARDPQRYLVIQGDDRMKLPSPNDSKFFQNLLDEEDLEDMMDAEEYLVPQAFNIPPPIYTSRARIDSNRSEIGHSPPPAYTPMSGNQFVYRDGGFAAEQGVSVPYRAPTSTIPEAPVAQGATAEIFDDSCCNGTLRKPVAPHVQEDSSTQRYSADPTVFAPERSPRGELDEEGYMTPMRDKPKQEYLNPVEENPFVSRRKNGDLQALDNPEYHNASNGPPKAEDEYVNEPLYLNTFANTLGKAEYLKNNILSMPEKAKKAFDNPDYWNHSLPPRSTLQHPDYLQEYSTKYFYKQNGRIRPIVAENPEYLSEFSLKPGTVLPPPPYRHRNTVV
Tyrosine-protein kinase Fer (Homo sapiens), sequence (P16591 whole entry, looked up): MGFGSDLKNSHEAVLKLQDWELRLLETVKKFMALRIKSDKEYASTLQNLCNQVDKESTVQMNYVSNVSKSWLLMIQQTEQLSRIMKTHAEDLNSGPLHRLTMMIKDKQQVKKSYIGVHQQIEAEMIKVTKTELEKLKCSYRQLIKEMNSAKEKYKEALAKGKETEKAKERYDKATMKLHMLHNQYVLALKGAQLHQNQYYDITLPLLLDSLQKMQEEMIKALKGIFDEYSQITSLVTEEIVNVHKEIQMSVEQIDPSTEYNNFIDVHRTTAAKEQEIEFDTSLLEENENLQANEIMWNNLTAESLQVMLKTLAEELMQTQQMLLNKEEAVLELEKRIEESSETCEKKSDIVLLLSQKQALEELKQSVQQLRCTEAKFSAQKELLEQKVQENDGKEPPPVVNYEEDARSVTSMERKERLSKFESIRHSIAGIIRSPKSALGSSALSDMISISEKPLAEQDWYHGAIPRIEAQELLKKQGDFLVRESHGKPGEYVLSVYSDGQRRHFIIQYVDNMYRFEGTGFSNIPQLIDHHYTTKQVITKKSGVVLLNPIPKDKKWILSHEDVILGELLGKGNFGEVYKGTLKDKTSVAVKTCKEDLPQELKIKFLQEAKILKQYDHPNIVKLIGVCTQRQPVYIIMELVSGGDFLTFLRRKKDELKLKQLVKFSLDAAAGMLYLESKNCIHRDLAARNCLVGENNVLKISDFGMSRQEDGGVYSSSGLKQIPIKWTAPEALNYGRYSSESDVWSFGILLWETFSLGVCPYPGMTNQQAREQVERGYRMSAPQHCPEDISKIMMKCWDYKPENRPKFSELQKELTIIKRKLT

As a reminder, the inhibition is the relative decrease from the control value, in per cent. With `CCS(=O)(=O)c1ccc(OC)c(Nc2ncc(-c3cccc(C(C)=O)c3)o2)c1`, the inhibition in experiment [1] came to 21.8%; in experiment [2], 3.26%; in [3], 5.98%; in experiment [4], 1.8%; in experiment [5], 6.82%; in experiment [6], 2.14%. For the same compound, the inhibition in experiment [7] was 6.11%; in experiment [8], 7.58%; in experiment [9], 11.1%; in experiment [10], 1.02%.
As to `CNC(=O)c1cncc(/C=C/c2ccccc2C)c1`, the inhibition in experiment [1] was found to be 19.7%; in experiment [2], 5.82%; in experiment [3], 4.91%; in experiment [4], 1.77%; in [5], 9.19%; in [6], 2.44%. Moreover, the inhibition was 6.67% in experiment [7], 13.2% in experiment [8], 14.8% in experiment [9] and 4.15% in experiment [10].
Take `COc1ccc(-c2nn3ncccc3c2-c2ccnc(Nc3ccc(F)c(F)c3)n2)cc1`: the inhibition in [1] stood at 18.6%; in experiment [2] it was 4.77%; in experiment [3] it was 3.59%; in [4] it was 1.49%; in experiment [5] it was 7.6%; in experiment [6], 4.95%. In addition, the inhibition in experiment [7] came out at 5.88%; in experiment [8], 27.1%; in experiment [9], 71.3%; in experiment [10], 4.09%.
`O=C(O[C@H]1CN[C@H](C#Cc2cc3ncnc(Nc4ccc(OCc5cccc(F)c5)c(Cl)c4)c3s2)C1)N1CCOCC1`: the inhibition in experiment [1] is 6.81%; in experiment [2], 5.55%; in experiment [3], 5.83%; in experiment [4] it was 0.52%; in experiment [5] it was 1.52%; in experiment [6] it was 6.98%. For the same compound, the inhibition is 52.8% in experiment [7], 82.2% in experiment [8], 85.3% in experiment [9] and 5.92% in experiment [10].
On to `COc1cc(N2CCN(C(C)C)CC2)ccc1Nc1nc(Nc2cccc(F)c2C(=O)O)c2cc[nH]c2n1`, for which the inhibition in experiment [1] is 12.6%; in experiment [2], 3.69%; in experiment [3], 6.24%; in [4], 2.82%; in experiment [5], 2.84%; in experiment [6], 3.72%. The inhibition in experiment [7] turned out to be 5.93%; in [8], 11.7%; in [9] it was 11.2%; in experiment [10], 32.5%.
On to `N#Cc1cccc(Nc2ncc(-c3ccccc3)o2)c1`, for which the inhibition in experiment [1] was 0.63%; in experiment [2], 3.66%; in experiment [3] it was 1.53%; in [4], 0.33%; in experiment [5], 0.44%; in experiment [6] it was 2.68%. Moreover, the inhibition in [7] was found to be 4.17%; in [8], 6.42%; in experiment [9], 9.11%; in experiment [10], 1.76%.
In the case of `CNC(=O)c1sc(-n2cnc3cc(OC)c(OC)cc32)cc1OCc1ccccc1C(F)(F)F`, the inhibition in experiment [1] came to 14%; in experiment [2], 4.48%; in [3] it was 3.52%; in [4], 0.98%; in [5] it was 5.78%; in experiment [6], 2.12%. Besides, the inhibition in experiment [7] was found to be 3.74%; in [8], 6.92%; in experiment [9], 10.3%; in [10], 2.95%.
Consider `OCCCNc1nccc(-c2c(-c3ccc(F)cc3)nn3cc(C(F)(F)F)ccc23)n1`, for which the inhibition in [1] was 28.2%; in experiment [2], 4.77%; in [3], 1.45%; in [4], 1.6%; in experiment [5], 7.56%; in experiment [6], 0.24%. In addition, the inhibition was -0.41% in [7], 8.07% in [8], 14.4% in experiment [9] and 1.98% in [10].
